Sampled rows, rich in hits. Any-hit rate of the full collection: about 19%.
TDP1 cell noCPT: qHTS for Inhibitors of human tyrosyl-DNA phosphodiesterase 1 (TDP1): qHTS in cells in absence of CPT; DT40 Tdp1-/- hTDP1 cells, no CPT, ATP luminescence, 48 h; Potency, µM (highest dose often 46.2 µM), for the others: at the top dose activity change, negative = growth inhibition, actives largely listed as inhibitors; actives 15% (n = 420,000); note: potency is the fitted concentration of half-maximal effect; nearly all actives have a fitted effect of over 55% in size
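Growth of hTDP1-complemented DT40 Tdp1-knockout cells is measured by ATP luminescence after at least 48 hr compound exposure at 37 °C, with DMSO substituting for the 20 nM CPT used in the parallel screen.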
TDP1 cell CPT: DT40-hTDP1 cell growth loss with CPT | Potency, µM (titrated, usually from 46.2 µM), inactives show at the top dose activity change, negative = growth inhibition, usual class: inhibitors | chicken DT40 Tdp1-/-;hTDP1 cells + 20 nM CPT, ATP luminescence, 48 h | actives 12% (n = 420,000); note: potency is the fitted concentration of half-maximal effect; nearly all actives have a fitted effect of over 55% in size
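Chicken DT40 Tdp1-/- cells stably complemented with human TDP1 were seeded at 400 cells/well in medium containing 20 nM camptothecin, exposed to pin-transferred compounds, and grown at 37 °C for at least 48 hr. Viability was read as ATP luminescence.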
IL-1B inflam inh: blocks inflammasome-driven IL-1 beta release; THP-1 LPS/ATP IL-1B secretion, AlphaLISA, 16 h; stronger effect = lower value; activity change, % at 57.5 µM; actives 4.7% (n = 360,000); in the data active = activity change below about -50%; inconclusive = mostly about -30% to -49%
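THP-1 cells pretreated 1 hr with compounds (up to 57.5 uM final), then stimulated with LPS (250 ng/mL final) plus ATP (1.25 mM final); secreted IL-1B measured by AlphaLISA after 16 hr, decreased signal indicating inhibition.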
HT1080 IDH1KD tx: HT-1080 IDH1 knockdown cell toxicity (counter line). HT-1080 IDH1 knockdown viability, ATP luminescence, 48 h. Potency, µM (titrated, usually from 46.1 µM), inactives show at the top dose activity, negative = toxicity, hits mostly cytotoxic. actives 2% (n = 360,000);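 note: potency is the fitted concentration of half-maximal effect; 0% = DMSO wells and -100% = cell-free medium wells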
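IDH1KD HT-1080 cells, 750/well, RPMI + 5% FBS; compound pinned after 2 h settling; 48 h, 37 °C; CellTiter-Glo luminescence; % activity normalised to DMSO and no-cell wells; curves fitted, classed by r2 and efficacy.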
HT1080NT lethal: kills 2HG-producing HT-1080-NT fibrosarcoma cells; actives 1.6% (n = 360,000); Potency, µM (series often up to 46.1 µM), for the others: at the highest dose activity, negative = less viability, most hits filed as cytotoxic; HT-1080-NT fibrosarcoma viability, CellTiter-Glo ATP luminescence, 48 h;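 note: NT is the 2HG producing partner of a matched IDH1 knockdown line; potency is the fitted concentration of half-maximal effect; 0% = DMSO-treated cells and -100% = media-only wells without cells; nearly all actives have a fitted effect of over 55% in size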
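Read-out is CellTiter-Glo luminescence after 10 minutes at room temperature, following 48 hours' compound treatment of HT-1080-NT cells (750 cells/well, RPMI, 5% FBS, 37 degrees C).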
Numbers without * were called inactive; ? = inconclusive; / = no result given; ! = not confirmed by another sample; [ ] = dose if it differs, or a comment. Unless noted, calls come from the whole dose curve; as a rule, active = well fitted curve in the direction sought with a large enough effect; inconclusive = small, poorly fitted or top-dose-only effect, or another doubt; inactive = no such curve, though single readings can be large; an effect the other way counts as inactive or inconclusive. Unless noted, % is set by controls: 0 for no effect and ±100 for the full control effect.

SMILES	TDP1 cell noCPT	TDP1 cell CPT	IL-1B inflam inh	HT1080 IDH1KD tx	HT1080NT lethal
NC(=NCCc1ccc(I)cc1)SCCCc1cnc[nH]1	13µM*	15µM*	/	/	/
CCOc1ccccc1NC(=O)c1sc2nc3c(cc2c1N)CN(Cc1ccccc1)CC3	23µM*	16µM*	/	/	/
CCOC(=O)C1=C(c2ccccc2)N=c2s/c(=C\c3ccc(O)cc3)c(=O)n2C1c1cccs1 (centres undefined)	16µM*	12µM*	-78*	?	?
CSc1nc(N)c(N=Nc2ccc([As](=O)(O)O)cc2)c(=O)[nH]1	?	-11%	?	8%	5%
Cc1ccc(-c2nn(Cc3ccccc3)cc2C=O)cc1C	16µM*	?	-22	-2%	-4%
CCOC(=O)c1[nH]c(C)c(C(=O)N2CCC3(CC2)OCCO3)c1C	-3%	-5%	-5	20%	8%
CC(=NCCC(c1ccccc1)c1ccccc1)c1c(O)n(C)c(=O)n(C)c1=O	13µM*	21µM*	47	-8%	-9%
O=C1c2cc([N+](=O)[O-])ccc2-c2ncccc21	?	?	5	-2%	-8%
CC(=O)[C@H]1[C@H](C#N)C[C@H]2[C@@H]3CC=C4C[C@@H](O)CC[C@]4(C)[C@H]3CC[C@@]21C	13µM*!	?	15	1%	1%
c1ccc2c(CN3CCOCC3)c[nH]c2c1	?	?	33	-8%	-4%
CCCCCCCCCCCCCCCCOC[C@@H](O)COP(=O)([O-])OCC[N+](C)(C)C	0%[4.12 µM]	-15%[4.12 µM]	/	/	/
Cc1cc(C)n2c(Nc3ccc4c(c3)OCCO4)c(-c3cc4ccccc4o3)nc2n1	21µM*	?	19	-9%	-8%
CC(=O)OC1CC2(O)C3CCC4CC(O)CCC4(C)C3CCC2(C)C1C1=CC(=O)OC1 (centres undefined)	8.2µM*	?	-80*	0.52µM*	1.3µM*
COC(=O)c1ccccc1NC(=O)N1C[C@@H]2C[C@@H](C1)c1cccc(=O)n1C2	3%	23%	20	1%	-1%
C[C@H](CCC(=O)O)[C@H]1CC[C@H]2[C@@H]3[C@H](O)C[C@@H]4C[C@H](O)CC[C@]4(C)[C@H]3CC[C@]12C	?	?	29	7%	26%
O=C(CCc1nc(C2=CCN(Cc3cccc(Cl)c3)CC2)no1)Nc1ccccc1F	12µM*	15µM*	/	/	/
COC(=O)C1=C(c2ccc3ccccc3c2)C[C@@H]2CC[C@H]1N2C(=O)NCCNC(C)=O	-7%	10%	13	7%	-18%
Clc1ccccc1C1NCc2ccccc2-n2cccc21 (centres undefined)	?	?	6	-11%	-11%
CCOc1ccc(CNCCc2ccc3c(c2)OCO3)cc1	?	1%	-19	-20%	-27%
Cc1ccc2c(CN3CC=C(c4ccccc4)CC3)cc(=O)oc2c1C	23µM*	?	1	5%	4%
Cc1ccccc1N1CCN(Cc2c[nH]c3ccccc23)CC1	6.5µM*	3.7µM*	?	1.3µM*	?
O=[N+]([O-])NC1=NCCN1Cc1ccc(Cl)nc1	2.6µM*	/	17	-2%	5%
CCC(C)C1NC(=O)C2CCCN2C(=O)C(CC(C)C)OC(=O)CCNC(=O)C(C)N(C)C(=O)C(C(C)C)N(C)C1=O (centres undefined)	4.1µM*	3.3µM*	-14	23µM*	18µM*
COc1cccc(-n2c(/C=C/c3ccccc3O)nc3ccccc3c2=O)c1	26µM*	?	/	/	/
CC1(C)CC(=O)CC(C)(C)N1O	2%	15%	7	4%	11%
SMILES	TDP1 cell noCPT	TDP1 cell CPT	IL-1B inflam inh	HT1080 IDH1KD tx	HT1080NT lethal
c1ccc(/N=C2\N=C(Nc3ccccn3)c3ccccc32)nc1	0.15µM*	0.21µM*	51	-9%	?
COc1cccc(C(c2nnnn2C2CCCC2)N2CCC3(CC2)C(=O)NCN3c2ccccc2)c1OC (centres undefined)	15µM*	?	?	?	?
c1ccc(CNCCc2c[nH]c3ccccc23)cc1	-29%	-24%	-10	1%	-10%
COC(=O)C1=C(c2cc3ccccc3s2)C[C@@H]2CC[C@H]1N2C	-23%	-9%	-9	-11%	0%
C[C@H](CO)N1C[C@H](C)[C@@H](CN(C)C(=O)NC2CCCCC2)Oc2c(cccc2N(C)C)C1=O	?	?	-1	-11%	0%
CC(C)C[C@H](NC(=O)[C@H](Cc1ccccc1)NC(=O)CNC(=O)[C@H](CS)N(C(=O)[C@@H](N)Cc1ccc(O)cc1)C(C)(C)C)C(=O)N([C@H](C(=O)O)[C@H](C)O)C(C)(C)C	-4%[4.12 µM]	-5%[4.12 µM]	/	/	/
COC(=O)C1=C(c2cccc(C#N)c2)C[C@@H]2CC[C@H]1N2C(=O)NCC1CC1	2%	18%	4	-4%	15%
O=c1c2ccccc2nc(Cc2ccccc2)n1-c1ccccc1	15µM*	?	16	-2%	0%
COc1ccc(Nc2nc(N)nc(CSc3nc4ccccc4s3)n2)cc1	16µM*	15µM*	/	/	/
C=C[C@@H]1C[C@@]1(C)[C@@H](NP(=O)(c1ccccc1)c1ccccc1)c1ccccc1	15µM*	?	-5	0%	0%
COc1ccccc1N1CCN(Cc2ccc(SC)cc2)CC1	21µM*	16µM*	-6	-2%	-4%
CN1CCN(C(=O)COc2ccc(-c3nc4ccccc4s3)cc2)CC1	18µM*	-30%	-60*	-1%[9.24 µM]	?
Cc1oc(-c2cccc(Cl)c2)nc1CN1CCC(C(=O)NC(C)c2ccccc2)CC1 (centres undefined)	4.6µM*	4.1µM*	/	/	/
Cn1cc([N+](=O)[O-])c(C(=O)Nc2ccc3c(C(F)(F)F)cc(=O)oc3c2)n1	2%	1%	-95*	?	?
Cc1nc2ccc(Cl)cc2c(-c2ccccc2)c1C(=O)O	?	?	-2	0%	0%
O=c1[nH]c(=O)n(C2CCCCCC2)c(O)c1C=NCc1cccnc1	-18%	-4%	20	-11%	-12%
COC(=O)c1ccc(N2C(=O)CC(N3CCC(O)(c4ccc(Br)cc4)CC3)C2=O)cc1 (centres undefined)	-16%	?	18	0%	8%
CCCCn1c(=O)c(C=Nc2cc([N+](=O)[O-])ccc2OC)c(O)n(CCCCl)c1=O	-29%	-22%	-2	-9%	-5%
COc1ccc(CNCCc2ccc(Cl)cc2)c(OC)c1OC	9.2µM*	16µM*	-17	-2%	-13%
